Bioassay records: PubChem BioAssay, National Center for Advancing Translational Sciences (NCATS)
Shown are actives, neighbours in structure and some others; about 21% of the full set was active somewhere.
Giardia FBPA inh: inhibitors of Giardia lamblia fructose-1,6-bisphosphate aldolase | A8B2U2 | purified Giardia FBPA | Potency, µM (highest dose often 59.6 µM), hits mostly inhibitors | 290,000 tested, 0.71% active; note: nearly all actives have a fitted effect of over 55% in size
Target sequence (A8B2U2 whole entry, looked up): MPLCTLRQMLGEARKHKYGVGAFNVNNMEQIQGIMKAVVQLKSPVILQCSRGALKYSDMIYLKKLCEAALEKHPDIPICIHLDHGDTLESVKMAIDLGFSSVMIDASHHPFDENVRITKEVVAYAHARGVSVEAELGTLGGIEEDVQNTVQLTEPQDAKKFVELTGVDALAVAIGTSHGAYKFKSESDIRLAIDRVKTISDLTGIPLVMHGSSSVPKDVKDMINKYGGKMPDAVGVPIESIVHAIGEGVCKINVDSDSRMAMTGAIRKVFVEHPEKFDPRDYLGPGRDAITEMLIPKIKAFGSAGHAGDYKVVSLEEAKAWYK
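40 nM FBPA preincubated 10 min at RT with compound (up to 57.5 uM final), then substrate plus GAPDH/TPI/NAD/arsenate coupling and diaphorase/resazurin added. Fluorescence read after 20 min at RT, 525/598 nm.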
Pf growth 96h: inhibits malaria parasite growth, 96 h. P. falciparum luciferase reporter growth, 96 h. Potency, µM (top dose mostly 28.7 µM), hits mostly inhibitors. 320,000 tested, 6.9% active
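Delayed-death screen, second-generation endpoint: infected erythrocytes, 2% hematocrit, 0.05% parasitemia final; 96 hours at 37 C, 5% CO2; luciferase detection reagent; luminescence decrease equals reduced growth.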
NS1 function inh: inhibitors of influenza NS1 protein function; Potency, µM (top dose mostly 46.1 µM); 270,000 tested, 0.4% active; calls by dose curve; note: actives are rising curves; nearly all actives have a fitted effect of over 50% in size
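Compounds were scored for reversing the slow growth caused by influenza A NS1 in S. cerevisiae, measured by optical density at 600 nm. Assay medium contained 2% galactose at pH 6.0; NS1-free yeast of the same strain were the positive control.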
CHX counter: affects cycloheximide protein synthesis inhibition readout, counter-screen | cell reporter, cycloheximide protein synthesis inhibition counterscreen | max response, % | 300,000 tested, 12% active; in the data active = max response mostly above about 13%, no sharp cut-off; inactive = mostly below about 14%; note: read at 38.3 µM for the half of the compounds with a filed dose
Shiga inhibitor: Shiga toxin inhibition; Vero cells, Shiga toxin protein synthesis inhibition reporter; inhibition, % at 38.7 µM; 290,000 tested, 9.2% active; AID 2315; in the data active = inhibition mostly above about 28%, no sharp cut-off; inactive = mostly below about 43%
Pf growth 48h: P. falciparum growth inhibition at 48 hours (one generation); P. falciparum luciferase growth in erythrocytes, 48 h; 310,000 tested, 5.9% active; Potency, µM (highest dose often 28.7 µM), most hits filed as inhibitors
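Firefly luciferase activity from engineered P. falciparum reports growth; inhibitors lower the luminescent signal. Cultures contained 2% hematocrit erythrocytes at 0.1% final parasitemia.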
Large screens that a line does not name were inactive. Unless noted, calls come from the whole dose curve; as a rule, active = well fitted curve in the direction sought with a large enough effect; inconclusive = small, poorly fitted or top-dose-only effect, or another doubt; inactive = no such curve, though single readings can be large; an effect the other way counts as inactive or inconclusive.

Cc1ccc(C(=O)O/N=C(\N)c2cccc([N+](=O)[O-])c2)cc1	CHX counter 39, Shiga inhibitor 69
Cc1sc2nc(-c3cccs3)nc(N3CCCN(C)CC3)c2c1C	Pf growth 96h inconclusive, Pf growth 48h 10µM
COCc1nnc(NS(=O)(=O)c2ccccc2)s1	Pf growth 96h 1.04µM
O=C(O)CCc1ccc(S(=O)(=O)Nc2ccc(OCc3ccccc3)cc2)cc1	NS1 function inh inconclusive, CHX counter 13.8, Shiga inhibitor 44.6
CCC(=O)c1cc2c(cc1NC(=O)C(C)C)OCCO2	Pf growth 96h 2.3µM
CCN1CCN(c2nc(-c3cccnc3)nc3ccccc23)CC1	Pf growth 48h inconclusive (no result: Pf growth 96h)
Cc1ccc(S(=O)(=O)N(C)CC(O)Cn2c3ccccc3c3ccccc32)cc1 (centres undefined)	Pf growth 48h inconclusive
O=C(CN(CCc1ccccc1)C(=O)c1csnn1)NCc1ccc(F)cc1	none
CCSc1nc2sc3c(c2c(=O)n1-c1ccc(OC)cc1)CCN(C)C3	Pf growth 96h inconclusive, Pf growth 48h inconclusive
CCCCNc1nc(SC)nc2nc[nH]c12	none (no result: Giardia FBPA inh, Pf growth 96h, CHX counter, Shiga inhibitor, Pf growth 48h)
CC1CC(=S)Nc2ccccc2N1C(=O)Nc1ccccc1 (centres undefined)	Pf growth 96h inconclusive, Pf growth 48h 3.29µM
CCC(=O)c1ccc(OCC(O)CNCCc2ccc(Cl)cc2)cc1 (centres undefined)	Pf growth 96h inconclusive, Pf growth 48h 11.7µM
CC(=O)Nc1nc(-c2cccs2)cs1	CHX counter 23.1
COc1cccc(C2C(C#N)=C(N)N(N(C)C)C3=C2C(=O)CCC3)c1 (centres undefined)	none
COc1cc(/C=C/C(=O)OCC(=O)NC(=O)NC(C)C)ccc1OCC#N	none
COc1ccc(CNC(=O)/C(C#N)=C2\N=C(NC(=O)c3cccs3)c3ccccc32)cc1	Pf growth 96h inconclusive
Cc1nc(Oc2ccc(S(=O)(=O)N3CCOCC3)cc2Cl)c2c3c(sc2n1)CCCC3	Pf growth 96h 13µM, Pf growth 48h inconclusive
Cc1ccc(C2(CC(=O)Nc3nccs3)CCOC(C(C)C)C2)cc1 (centres undefined)	Pf growth 48h inconclusive
CCN(c1ccccc1)S(=O)(=O)c1ccc(C(=O)N(CCCN(C)C)c2nc3cc4c(cc3s2)OCO4)cc1	none (no result: Giardia FBPA inh)
Cc1cccc(NC(=O)c2ccc(-n3cccn3)c([N+](=O)[O-])c2)c1	Pf growth 96h inconclusive, CHX counter 31.6
CCCOc1ccc(-c2nc(N3CCN(CC)CC3)c3ccccc3n2)cc1	Pf growth 96h 11.7µM, Pf growth 48h 10.4µM
Cc1cc2ccc(OC(=O)c3ccc(N=C(N)N)cc3)cc2oc1=O	none (no result: Giardia FBPA inh, Pf growth 96h, CHX counter, Shiga inhibitor, Pf growth 48h)
CCOC(=O)c1nn(-c2ccc(OC)cc2)c(=O)c2c(N)scc12	Giardia FBPA inh inconclusive, Pf growth 48h inconclusive
Cc1ccc(C(=O)NC(=S)NCC2CCCO2)cc1 (centres undefined)	Pf growth 96h inconclusive, CHX counter 65
Cc1ccc(S(=O)(=O)N(Cc2c(F)cccc2Cl)C(=O)N2CCN(C)CC2)cc1	Pf growth 48h inconclusive (no result: Giardia FBPA inh, NS1 function inh, CHX counter, Shiga inhibitor)
CCC(C)C(=O)Nc1nccs1 (centres undefined)	Giardia FBPA inh inconclusive, CHX counter 16
O=S(=O)(O)c1cc(OS(=O)(=O)c2ccccc2)cc2ccccc12	NS1 function inh inconclusive
Cc1noc(C)c1COC(=O)c1cccnc1Cl	none (no result: NS1 function inh)
Cc1nc2cncnc2n(Cc2ccccc2)c1=O	none (no result: Pf growth 96h, NS1 function inh, CHX counter, Shiga inhibitor, Pf growth 48h)
Cc1cccc2nc(-c3ccco3)c(Nc3ccc4c(c3)OCO4)n12	Pf growth 96h inconclusive, CHX counter 31, Pf growth 48h inconclusive (no result: NS1 function inh)
COc1cc(-c2nnn(CC#N)n2)ccc1OCc1ccccc1	CHX counter 29.9, Shiga inhibitor 63.9 (no result: Pf growth 96h)
CCOc1nc(S(=O)(=O)c2ccc(C)cc2)c(Cl)s1	none
Nc1c(S(=O)(=O)c2cccs2)c2nc3ccccc3nc2n1CCc1ccccc1	Pf growth 96h 3.29µM, Pf growth 48h inconclusive
CCN(CC)C(=O)Cn1cc(C(=O)C(=O)N2CCN(Cc3ccc4c(c3)OCO4)CC2)c2ccccc21	Pf growth 96h inconclusive (no result: Giardia FBPA inh)
CC(C)(C)N(CC#CCC1(O)c2ccccc2-c2ccccc21)CCO	Pf growth 96h 12µM, Pf growth 48h inconclusive
COc1ccccc1CCNC(=O)CCn1c(=O)c2cccn2c2ccc(F)cc21	none (no result: Giardia FBPA inh)
C=CCn1c(O)c(C(C)=Nc2ccc(N(C)C)cc2)c(=O)[nH]c1=O	Giardia FBPA inh inconclusive, Pf growth 48h 12µM (no result: Pf growth 96h)
COc1cc(-c2nc3oc4ccccc4c(=O)c3c(=O)n2Cc2ccco2)cc(OC)c1OC	Pf growth 96h inconclusive, CHX counter 22, Shiga inhibitor 40, Pf growth 48h inconclusive
COc1ccc(-c2cc(C(=O)N(C)Cc3cccc(OC)c3OC)c3ccccc3n2)cc1OC	Pf growth 96h inconclusive, Pf growth 48h 9.28µM (no result: Giardia FBPA inh)
